GLP-1R inv ag – GLP-1 receptor (human) inverse agonism; P43220; HEK293 GLP-1R CRE-luciferase, luminescence, 24 h; GLP-1R form is constitutively active; Potency, µM (top dose mostly 38.3 µM), hits mostly inhibitors; 410,000 compounds, 1.6% hits; AID 624417; note: nearly all actives have a fitted effect of over 55% in size
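Inverse agonists were sought by their lowering of basal cAMP reporter luciferase output in HEK293 cells stably carrying constitutively active human GLP-1R, after 24 h compound treatment.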
D3 antag – D3 dopamine receptor (human) antagonism. 360,000 compounds, 2.5% hits. max response, negative = inhibition, %. D3R cells, DiscoveRx beta-arrestin luminescence, antagonist mode; stronger effect = lower value; in the data active = max response below about -50%; inconclusive = no clear call, values can overlap the other calls
Target sequence (P35462 whole entry, looked up): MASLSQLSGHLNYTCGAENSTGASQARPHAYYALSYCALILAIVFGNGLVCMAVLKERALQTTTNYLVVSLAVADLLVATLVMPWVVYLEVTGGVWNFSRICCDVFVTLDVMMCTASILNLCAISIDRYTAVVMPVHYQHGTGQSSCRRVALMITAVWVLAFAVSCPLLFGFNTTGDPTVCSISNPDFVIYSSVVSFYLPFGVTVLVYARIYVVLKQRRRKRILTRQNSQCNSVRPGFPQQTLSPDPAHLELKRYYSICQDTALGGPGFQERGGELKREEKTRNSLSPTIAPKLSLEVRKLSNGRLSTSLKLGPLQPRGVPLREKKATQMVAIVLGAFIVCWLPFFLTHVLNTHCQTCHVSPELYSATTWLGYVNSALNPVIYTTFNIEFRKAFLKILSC
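Cells expressing the human receptor were seeded at 1500 cells/well, incubated overnight at 37 degrees C in 5% CO2, then exposed to library compounds with dopamine controls for 90 minutes at 37 degrees C before luminescent detection.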
GLP1R ag – GLP-1 receptor (human) agonism. HEK293 GLP-1R CRE-luciferase, luminescence, 4-6 h; cells express a hypersensitive GLP-1R form. Potency, µM (top dose mostly 45.6 µM), most hits filed as activators. AID 624172. 380,000 compounds, 0.007% hits
DRD3 agonist – D3 dopamine receptor (human) agonism; P35462; D3R DiscoveRx beta-arrestin cells, luminescence, 90 min; max activation, %; 410,000 compounds, 0.58% hits; in the data active = max activation above about 30%
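Agonist mode: compounds and dopamine controls were applied to plated cells for 90 min at 37 degrees C after an overnight attachment at 1500 cells/well. Luminescent read-out followed 30 - 60 minutes at room temperature with DiscoveRx detection reagent.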
Each line names hits and unclear results; the compound was inactive in the other large screens. In the library only some 4.3% were active in any assay of this set; here they are far more common. Unless noted, calls come from the whole dose curve; as a rule, active = well fitted curve in the direction sought with a large enough effect; inconclusive = small, poorly fitted or top-dose-only effect, or another doubt; inactive = no such curve, though single readings can be large; an effect the other way counts as inactive or inconclusive.

CN(C)c1ccc(C2CNC(c3ccc(Cl)c([N+](=O)[O-])c3)c3[nH]c4ccccc4c32)cc1 (centres undefined)	GLP-1R inv ag 4.5µM
CCCCC[C@@H](C)N1C[C@H](COCc2ccccc2)Oc2cc(N3CCC[C@@H]3CO)ccc2S1(=O)=O	GLP-1R inv ag 11µM
CC(C)[C@H](NC(=O)c1ccc([N+](=O)[O-])cc1Cl)C(=O)N1CCN(C/C=C/c2ccccc2)CC1	GLP-1R inv ag 10µM
COC(=O)c1cc(Br)c(=O)n(Cc2ccco2)c1	D3 antag -52
COC(=O)c1c(NC(=O)c2c(OC)cccc2OC)sc2c1CCCC2	none (no result: D3 antag, GLP1R ag)
CN=C(Nc1cc(Cl)ccc1Cl)SC1CC(=O)N(c2ccc(C(=O)OC)cc2)C1=O (centres undefined)	GLP-1R inv ag 4µM
O=C(Nc1ccccc1C(=O)N1CCCCC1)c1nsc2ccccc12	none (no result: D3 antag, GLP1R ag)
CCOc1ccccc1C(=O)NCCCN1CCN(CCCNC(=O)c2ccccc2OCC)CC1	GLP-1R inv ag inconclusive, D3 antag -53
COc1cc(Cl)c(C)cc1NC(=O)c1c(C)oc2nc(C)nc(N3CCCC3)c12	none (no result: D3 antag, GLP1R ag)
COCCNc1oc(-c2ccccc2Cl)nc1S(=O)(=O)c1ccc(C)cc1	none
CO[C@H]1C=CO[C@@]2(C)Oc3c(C)c(O)c4c(O)c(cc(O)c4c3C2=O)NC(=O)/C(C)=C\C=C/[C@H](C)[C@H](O)[C@@H](C)[C@@H](O)[C@@H](C)[C@H](OC(C)=O)[C@@H]1C	none (no result: GLP-1R inv ag, D3 antag, GLP1R ag)
CCOC(=O)C1(Cc2ccc(OC)cc2)CCN(C(=O)c2ccc3[nH]ccc3c2)CC1	GLP-1R inv ag 4.47µM
Cc1ccc(S(=O)(=O)Nc2nc3n(n2)C(c2ccc(F)cc2)C=C(c2ccccc2)N3)cc1 (centres undefined)	DRD3 agonist 39.3 (no result: D3 antag, GLP1R ag)
Cc1ccc(NC(=O)N2CC3CCCN3c3ccccc32)c(C)c1 (centres undefined)	GLP-1R inv ag inconclusive (no result: D3 antag, GLP1R ag)
Cc1cc(O)c(C(c2cccc(F)c2)N2CCC(C)CC2)c(=O)n1Cc1ccco1 (centres undefined)	GLP-1R inv ag inconclusive (no result: D3 antag, GLP1R ag)
OCCC1CN(Cc2nc(-c3ccccc3)cs2)CCN1CCc1ccccc1 (centres undefined)	GLP-1R inv ag 10µM
CC(=O)N1CCN(c2ccc(NC(=O)c3ccc(C(C)(C)C)cc3)cc2)CC1	D3 antag -89
C[C@@H]1CCCCO[C@H](CN(C)C(=O)Cc2ccccc2)[C@@H](C)CN([C@H](C)CO)C(=O)c2cc(NC(=O)Nc3ccccc3)ccc2O1	GLP-1R inv ag inconclusive
O=C(O)[C@H](O)c1ccccc1	none (no result: GLP-1R inv ag, D3 antag, GLP1R ag)
CCN(CC)C(=O)[C@H]1C[C@H](CC(=O)NCCN2CCOCC2)C(=O)N2CCc3c([nH]c4ccc(Cl)cc34)[C@]12C	none
O=C(NCCCN1CCOCC1)c1ccc2c(c1)N(Cc1cccc(Cl)c1)C(=O)CS2	GLP-1R inv ag inconclusive
CCN(CC)c1ccc(NC(=O)C2CCCN(S(=O)(=O)c3ccc4c(c3)oc(=O)n4C)C2)c(C)c1 (centres undefined)	none (no result: D3 antag)
c1cnc2cc3c(cc2n1)[C@@H]1CNC[C@@H]3C1	none (no result: GLP-1R inv ag, D3 antag, DRD3 agonist)
Cc1ccc(NC(=O)CN(C)C(=O)c2ccc(S(=O)(=O)N(C)c3ccccc3)cc2)cc1	GLP-1R inv ag inconclusive
CN(CCOc1cccc2ccccc12)Cc1ccccc1	D3 antag -76
CCN(CC)CCNC(=O)c1ccc(-c2nc(CN3CCc4ccccc43)c(C)o2)cc1	none (no result: D3 antag)
Cc1ccc(OCCSc2nc3ccccc3n2CCC(=O)O)c(C(C)C)c1	D3 antag -52.4
CN(Cc1ccccc1)CC(O)COc1ccc(CNCCOc2cccnc2)cc1 (centres undefined)	GLP-1R inv ag inconclusive, DRD3 agonist 61
NC(=O)C(c1ccccc1)C1CCCCC1 (centres undefined)	GLP-1R inv ag inconclusive
O=C1C(Nc2ccc(O)cc2)=C/C(=N/S(=O)(=O)c2cccs2)c2ccccc21	GLP-1R inv ag inconclusive, D3 antag -85
Cc1nc(-c2ccc(S(=O)(=O)N3CCN(c4cccc(Cl)c4)CC3)cc2)co1	none (no result: D3 antag)
COc1cccc(NC(=O)c2ccc(CN3CCN(c4ccccc4)CC3)cc2)c1	GLP-1R inv ag inconclusive
OC(C#CCN1CCCCC1)c1ccccc1 (centres undefined)	D3 antag -50.6
COCCCNC(=O)Cn1c(=O)n(-c2cccc(C)c2)c(=O)c2c3c(sc21)CN(C(C)=O)CC3	none (no result: D3 antag, GLP1R ag)
O=C(c1ccc(CN2CCc3ccccc3C2)cc1)N1CCCCC1	GLP-1R inv ag inconclusive, D3 antag -72.9
Cc1c(NC(=O)Cn2[nH]c(=O)c3ccccc3c2=O)c(=O)n(-c2ccccc2)n1C	D3 antag -52.1
CCNC(=S)NNC(=O)c1cc(-c2cc(C)ccc2C)nc2ccccc12	none
Cc1ccc(CNc2nc(-c3ccco3)nn2S(C)(=O)=O)cc1	none (no result: D3 antag, GLP1R ag)
CSc1cccc(NC(=O)Cn2ncn3c(cc4ccccc43)c2=O)c1	none (no result: D3 antag, GLP1R ag)
CCc1ccc2c(c1)NC(c1ccc(C)cc1)=NC(c1cccs1)=N2	GLP-1R inv ag inconclusive (no result: D3 antag, GLP1R ag)
Cc1ccccc1N1CCN(CCN2C(=O)CC(=C3c4ccccc4-c4ccccc43)C2=O)CC1	D3 antag -65
COc1ccc(C(=O)CN2CCN(S(=O)(=O)c3ccc(F)cc3)CC2)cc1	none (no result: D3 antag, GLP1R ag)
Cc1nn2c(=O)cc(COC(=O)C(c3ccccc3)c3ccccc3)nc2s1	none (no result: D3 antag, GLP1R ag)
CCc1c(C)c(C#N)c2nc3ccccc3n2c1NC	none
O=C(Nc1ccccc1N1CCN(C(=O)c2ccccc2)CC1)c1ccc(Br)o1	GLP-1R inv ag inconclusive
O=C1CC(c2nc(-c3ccccc3)no2)CN1c1ccc2c(c1)OCCO2 (centres undefined)	none (no result: D3 antag, GLP1R ag)
CCNC(=O)C[C@@H]1CC[C@H]2[C@@H](COC[C@H](O)CN2C(=O)C2CC2)O1	none (no result: GLP1R ag)
CCOc1ccc(NC(=O)CSc2ccc3nnc(-c4cccnc4)n3n2)cc1	none
COC(=O)c1cc(NC(=O)/C=C/c2ccc3c(c2)OCO3)cc(C(=O)OC)c1	none
C[C@@]12CCC3[C@@](CCC4[C@@]3(C)CCC[C@@]4(C)C(=O)N3CCOCC3)(CC1=O)C2 (some centres undefined)	DRD3 agonist 31
Cc1ccc(OCC(=O)Nc2ccc(S(=O)(=O)N3CCOCC3)cc2)c(C)c1	GLP-1R inv ag inconclusive
Cc1c(C(=O)c2ccc(Cl)c(Cl)c2)cnc2cc3c(cc12)OCO3	GLP-1R inv ag inconclusive, D3 antag -55.8
Cc1ccc(C(NC(=O)C2CCN(CCOc3ccccc3)CC2)c2ccccn2)cc1 (centres undefined)	GLP-1R inv ag inconclusive, D3 antag -70
O=C(NCc1ccco1)Nc1ccc2nsnc2c1	D3 antag -59
CCOC(=O)C1=C(N)Oc2cc(O)ccc2C1c1ccc([N+](=O)[O-])cc1 (centres undefined)	GLP-1R inv ag 10µM, D3 antag inconclusive

Assay outcomes deposited in PubChem by National Center for Advancing Translational Sciences (NCATS).
